Calls of active or inactive are those of the source. Calls come from the whole dose curve; as a rule, active = well fitted activation curve with a large enough effect in the repeat runs; inconclusive = weak or mixed curves; inactive = flat fitted curve, though single readings scatter.
assay: A CellTox Green Cytotoxicity Assay to monitor cytotoxicity in HEK293 cells - 0 hour (AID 1224869); settings: CellTox Green fluorescence; series mostly up to 76.8 µM; cytotoxicity: at the top concentration; note: nearly all actives have a fitted effect of over 50% in size
Source text: National Center for Advancing Translational Sciences [NCATS]
NIH Chemical Genomics Center [NCGC]
U.S. Environmental Protection Agency [EPA]
National Institutes of Environmental Health Sciences [NIEHS]
National Toxicology Program [NTP]
Cell-based models are critical for drug discovery. Determining the natural cytotoxic effects resulting from test compounds is an essential research activity. A CellTox Green Cytotoxicity Assay to monitor cytotoxicity in real time of continues cell culture during 40 hours of the compound treatment was used to screen Tox21 10K library compounds in Hek293 cells. CellTox Green Cytotoxicity Assay is a nonlytic, homogeneous, biofluorescent method to measure cytotoxicity in cell culture after experimental manipulation. The assay system uses a proprietary asymmetric cyanine dye that is excluded from viable cells but preferentially stains the dead cell's DNA. […] Viable cells produce no appreciable increases in fluorescence. Therefore, the fluorescence signal produced by the binding interaction with dead cell DNA is proportional to cytotoxicity.
The mixture of Hek293 cell suspension and reagents were dispensed at 600cells/6 ul/well in 1536-well tissue culture treated black solid bottom plates using a Multidrop dispenser. After the assay plates were incubated at a 37 C/5% CO2 incubator for 5 hours, 23 nL of compounds dissolved in DMSO, positive and negative controls was transferred to the assay plate by a pintool work station. The plates were incubated at 37 C for 40 hours. The fluorescence intensity were measured at 0h, 8h, 16h, 24h, 32h and 40h time points using ViewLux plate reader during compound treatment.
% is set by controls: 0 for no effect and ±100 for the full control effect.

Compound	cytotoxicity	Potency
C[C@H]1c2cccc(O)c2C(O)=C2C(=O)[C@]3(O)C(O)=C(C(N)=O)C(=O)[C@@H](N(C)C)[C@@H]3[C@@H](O)[C@@H]21	1.12% [at 35.3 µM] (inactive)	
O=C1NCCN1CCO	-1.81% (inactive)	
C[C@]12CC[C@@H]3c4ccc(O)cc4CC[C@H]3[C@@H]1CC[C@@H]2OC(=O)CCC1CCCC1		inactive
COC(=O)CCS	-2.58% (inactive)	
CCC1NC(=O)c2cc(S(N)(=O)=O)c(Cl)cc2N1 (stereo not given)	-9.93% [at 35.3 µM] (inactive)	
C/C=C(/C(=C/C)c1ccc(O)cc1)c1ccc(O)cc1	3.96% [at 35.3 µM] (inactive)	
CCCCCC[C@@H](O)C/C=C\CCCCCCCC(=O)O	-5.4% (inactive)	
Oc1c(I)cc(I)c2cccnc12	0% [at 35.3 µM] (inactive)	
O=c1[nH]c2ccc(Cl)cc2o1	-2.74% (inactive)	
CS(=O)(=O)c1ccc(-c2cn3ccccc3n2)cc1	11.7% [at 35.3 µM] (inactive)	
Cc1ccc2c(Br)cc(Br)c(O)c2n1	1.13% [at 35.3 µM] (inactive)	
O=C1Cc2cc(Cl)ccc2N1	4.85% [at 35.3 µM] (inactive)	
Cc1cccc(O)c1N	-1.63% (inactive)	
COC(=O)CS	0.403% (inactive)	
Nc1ccc(N=Nc2ccccc2)c(N)c1	-12.4% (inactive)	
C=CCc1ccccc1OCC(O)CNC(C)C (stereo not given)	6.86% [at 35.3 µM] (inactive)	
CC(C)COCC(CN(Cc1ccccc1)c1ccccc1)N1CCCC1 (stereo not given)	-2.03% [at 35.3 µM] (inactive)	
CN1CCCC(n2nc(Cc3ccc(Cl)cc3)c3ccccc3c2=O)CC1 (stereo not given)	0.912% [at 35.3 µM] (inactive)	
O=C1CCCCCCCCCCOCCCCO1	-0.312% (inactive)	
CO/N=C(/C(=O)N[C@@H]1C(=O)N2C(C(=O)O)=C(COC(N)=O)CS[C@H]12)c1ccco1	0.0298% (inactive)	

Compound	cytotoxicity	Potency
Cc1cscn1	1.63% (inactive)	
CC1(C)S[C@@H]2[C@H](NC(=O)C(c3ccccc3)S(=O)(=O)O)C(=O)N2[C@H]1C(=O)O (stereo not given in full)	-0.327% [at 35.3 µM] (inactive)	
O=C(/C=C/c1ccc(O)c(O)c1)O[C@@H]1C[C@@](OC(=O)/C=C/c2ccc(O)c(O)c2)(C(=O)O)C[C@@H](O)[C@@H]1O	6.48% [at 35.3 µM] (inactive)	
C=CC(C)(CCC=C(C)C)OC(=O)CC(C)C (stereo not given)	1.8% (inactive)	
CCCCN(CCCC)C(C(N)=O)c1ccc(OC)cc1 (stereo not given)	-2.96% [at 35.3 µM] (inactive)	
CCCCN1CCCC1C(=O)Nc1c(C)cc(C)cc1C (stereo not given)	18.3% [at 35.3 µM] (inactive)	
NC(=O)c1ccncc1	-5.43% (inactive)	
C=C1CCC2CC1C2(C)C (stereo not given)	-8.54% (inactive)	
Nc1nnc(-c2ccc([N+](=O)[O-])o2)o1	-0.483% (inactive)	
CN1C[C@H](C(=O)N[C@]2(C)O[C@@]3(O)[C@@H]4CCCN4C(=O)[C@H](Cc4ccccc4)N3C2=O)C[C@@H]2c3cccc4[nH]cc(c34)C[C@H]21	-7.51% [at 35.3 µM] (inactive)	
CN1CCCN=C1COC(=O)C(O)(c1ccccc1)C1CCCCC1 (stereo not given)	-0.31% [at 35.3 µM] (inactive)	
O=C(Cn1ccnc1[N+](=O)[O-])NCCO	-0.955% [at 35.3 µM] (inactive)	
C[C@@H](O)[C@H]1C(=O)N2C(C(=O)O)=C([C@H]3CCCO3)S[C@H]12	0.134% [at 35.3 µM] (inactive)	
OC[C@H]1O[C@@H](n2cnc3c(=S)nc[nH]c32)[C@H](O)[C@@H]1O	0.804% [at 35.3 µM] (inactive)	
C=C(C)C(=O)OCCCCCCCCCCCCC	-3.75% (inactive)	
O=C(O)CCCCCCCCCCCBr	1.55% (inactive)	
CC(C)c1nc(CN(C)C(=O)N[C@H](C(=O)N[C@@H](Cc2ccccc2)C[C@H](O)[C@H](Cc2ccccc2)NC(=O)OCc2cncs2)C(C)C)cs1	2.15% [at 35.3 µM] (inactive)	
CC(C)(c1ccccc1)c1ccccc1	-0.515% (inactive)	
CCOc1ccccc1O[C@H](c1ccccc1)[C@H]1CNCCO1	8.99% [at 35.3 µM] (inactive)	
C=CC(=O)[O-].C=CC(=O)[O-].[Zn+2]	-2.19% (inactive)	

Source: PubChem BioAssay (Tox21)
